Bioassay records from PubChem.
Only some compounds are listed: those with a hit (about 27% of all), similar ones and a draw of the others.
CYP2C9 act = increases human cytochrome P450 2C9 activity; P11712; recombinant CYP2C9, luciferin-H conversion, luminescence; hits give high values; factor 1 = untreated enzyme, 0 = blocked; activation factor at 5 µM; 1.4% of 96,000 active;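 active = activation factor of 2 or more for CYP2C9 at a 5 µM dose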;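 also: 0 = sulfaphenazole-blocked wells and 1 = vehicle-only wells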
CYP2C9 inh = human CYP2C9 inhibition; CYP2C9 Supersomes, luciferin-H conversion, luminescence; inhibition, % at 5 µM; 20% of 96,000 active; AID 777;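 active = blocking of liver enzyme CYP2C9 beyond about 50% at 5 µM, limit read from the data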
Cav32 inh = inhibitors of human Cav3.2 T-type calcium channel | O95180 | Cav3.2-expressing cells, Fluo-4 calcium fluorescence FDSS; hits give low values | B-score at 10 µM | 4% of 100,000 active | AID 449739;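 active = single-dose well whose peak fluorescence ratio is a statistical outlier from its plate by either plate-standardised score or position-corrected B-score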
CYP2C19 activ = cytochrome P450 2C19 (human) activation; recombinant CYP2C19, luciferin-H EGE luminescence; hits give high values; 0 = fully inhibited enzyme, 1 = untreated enzyme; activation factor at 5 µM; 96,000 tested, under 10 active; AID 1025;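 active = activation factor of at least 2 at 5 µM in the primary screen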;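 also: 0 = wells with 2.5 mM tranylcypromine and 1 = vehicle-only wells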
CYP2C19 inh = blocks human cytochrome P450 2C19. CYP2C19 Supersomes, luciferin-H EGE luminescence, 30 min. inhibition, % at 5 µM. P33261. 21% of 96,000 active. AID 778;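 active = CYP2C19 inhibition above a set limit at 5 µM in the primary screen, cut at about 50% in these data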;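 also: plate controls were negative control wells for no effect and 2.5 mM tranylcypromine positive control for full effect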
* = called active by the depositor; x = no result shown.

SMILES | CYP2C9 act | CYP2C9 inh | Cav32 inh | CYP2C19 activ | CYP2C19 inh
COc1ccc(/C=N/NC(=O)c2ccn[nH]2)cc1COc1ccc(F)cc1 | 0.8 | 19 | -0.24 | 0.7 | 27
CN(C)CCOCCSc1ccc(Cl)cc1 | 0.9 | 6 | 1.4 | 0.9 | 13
Cc1cccc(NC(=O)C(c2cccc([N+](=O)[O-])c2)N2CCCCC2)c1 (stereo not given) | 0.7 | 29 | -8* | 0.5 | 52*
N#CCCN/N=C(/Cc1nc2ccccc2[nH]1)c1cccc(Cl)c1 | 0.4 | 63* | 0.12 | 0.1 | 86*
CCCNC(=O)CCC(=O)Nc1ncc(-c2ccc(C)cc2)n1C | 0.8 | 19 | 1.1 | 0.9 | 13
CCN(CCNC(=O)C1CCN(Cc2nc(-c3cccc(Cl)c3)oc2C)CC1)c1ccccc1 | 0.8 | 19 | -6.9* | 0.8 | 20
COc1ccc(NC(=O)CN2CCCCC2)cc1 | 0.8 | 24 | 0.018 | 0.2 | 77*
Cc1csc(NC(=O)CSc2nnc3c4ccccc4nc(C(C)(C)C)n23)n1 | 0.8 | 21 | -1.4 | 0.9 | 11
COc1cccc2cc(C(=O)n3ccc(C)n3)c(=O)oc12 | 1.8 | -79 | -0.62 | 1 | 5
O=C(NNS(=O)(=O)c1ccccc1[N+](=O)[O-])c1ccc(O)cc1 | 0.3 | 68* | -0.65 | 0.6 | 40
CCOC(=O)c1cc2sc(C)cc2n1CC(=O)N1CCc2ccccc21 | 0.9 | 10 | -0.093 | 0.9 | 13
Cc1ccccc1-n1nc(C)c2cc(C(=O)N3CCN(S(=O)(=O)c4ccc(F)cc4)CC3)sc21 | 0.2 | 75* | 0.29 | 0.9 | 11
O=C(CSc1nc2ncccc2[nH]1)NCCc1ccccc1 | x | x | 0.069 | x | x
COc1ccccc1C(=O)Nc1cccc(SC)c1 | x | x | -3.2 | x | x
O=C(O)CC1C(=O)NCCN1CCCc1ccccc1 (stereo not given) | 1.1 | -6 | -0.17 | 1 | -1
CC1(C)CC(=O)C=C(OC(=O)c2ccc(Cl)cc2)C1 | 0.5 | 53* | -0.0055 | 0.8 | 18
COc1cc(OC)c2ccc(=O)oc2c1C(CC(=O)N1CCN(c2ccccc2)CC1)c1ccc2c(c1)OCO2 (stereo not given) | x | x | -0.72 | x | x
O=C(OCc1cc(Cl)ccc1OC(F)F)c1cc(S(=O)(=O)O)ccc1O | 0.3 | 73* | 0.15 | 1 | 3
COc1ccccc1CNC(=O)c1ccc(CS(=O)(=O)c2ccccc2OC)o1 | 0.5 | 52* | 0.97 | 0.8 | 22
CS(=O)(=O)Cc1nc2ccccc2oc1=O | 0.6 | 45 | -0.69 | 0.4 | 64*
COc1ccc(Cl)cc1NS(=O)(=O)c1ccc(S(=O)(=O)N2CCCC2)cc1 | 0.7 | 32 | -2.1 | 0.7 | 35
COc1ccc(CC(=O)Nc2ccc(-c3nnc(-c4ccccc4)o3)cc2)cc1OC | 0.8 | 25 | 1.4 | 0.9 | 14
CC(C)n1nnnc1SCC(=O)Nc1ccccc1N1CCOCC1 | 0.6 | 38 | 0.17 | 0.4 | 56*
CCn1c(N2CCC(Cc3ccccc3)CC2)nc2c1c(=O)[nH]c(=O)n2C | 0.5 | 54* | x | 0.2 | 77*
Cc1ccc(F)cc1NC(=O)C1CCN(c2cnccn2)CC1 | 1 | 5 | 0.19 | 0.6 | 44
SMILES | CYP2C9 act | CYP2C9 inh | Cav32 inh | CYP2C19 activ | CYP2C19 inh
Cc1nn(Cc2c(Cl)cccc2Cl)c(Cl)c1/C=C/C(=O)OCC(=O)NCC(F)(F)F | 1 | 4 | 0.46 | 1.2 | -24
COc1ccc(C)cc1-n1nnnc1SCc1cc(=O)n2cc(C)ccc2n1 | 0.9 | 13 | -0.0076 | 0.4 | 61*
N#Cc1ccc(C2=NC(C(F)(F)F)(C(F)(F)F)c3c(n(Cc4ccco4)c(=O)[nH]c3=O)N2)cc1 | 0 | 96* | -5.9* | 0.7 | 32
O=C(c1ccco1)N1CCN(C(c2ccccc2Cl)c2nnnn2Cc2cccs2)CC1 (stereo not given) | 0.1 | 92* | -0.16 | 0.1 | 89*
Cc1ccc(S(=O)(=O)NCCOC(=O)Nc2sc(=S)n(C)c2C)cc1 | 1 | -3 | x | 0.3 | 73*
CNc1oc(Cc2ccccc2)nc1S(=O)(=O)c1ccc(Cl)cc1 | 0.8 | 22 | -0.49 | 0.5 | 50
Fc1ccc(CN2CCN(c3ncccn3)CC2)cc1 | 0.9 | 13 | 1 | 0.4 | 57*
Cc1cccc(S(=O)(=O)c2c(N)n(/N=C/c3ccco3)c3nc4ccccc4nc23)c1 | 0.1 | 86* | -0.15 | 0.4 | 61*
C/C(=N/NS(=O)(=O)c1ccc(Cl)cc1)c1cccc(O)c1 | 0.8 | 23 | -3.6 | 0.8 | 22
CN1CCN(CC(=O)N(C)c2nc(-c3ccccc3)cs2)CC1 | 0.9 | 13 | -0.71 | 0.9 | 9
O=C1c2ccccc2C(=O)N1CCc1nc(-c2ccncc2)no1 | 0.3 | 72* | -0.16 | 0 | 97*
COc1ccc(C2=C(C=Nc3c(C)n(C)n(-c4ccccc4)c3=O)C(c3ccccc3C)c3ccccc3O2)cc1OC (stereo not given) | 0.6 | 40 | -0.92 | 0.9 | 14
CCCCNC(=O)Nc1ccccn1 | 0.7 | 30 | 0.14 | 0.8 | 16
COc1ccc(C(=O)COC(=O)CCn2nnc(-c3cccc(O)c3OC)n2)cc1 | 1 | 0 | -0.98 | 0.9 | 8
COc1ccsc1C(=O)N1CCN(Cc2ccc3c(c2)OCO3)CC1 | 0.6 | 40 | -0.078 | 0.1 | 85*
O=C1CCC(=O)N1c1ccc(CSc2nc3ccccc3[nH]2)cc1 | 0.4 | 62* | 0.41 | 0.4 | 64*
Cc1ccc(C)c(N2CCN(C(=O)CCn3c(=S)[nH]c4cc5c(cc4c3=O)OCO5)CC2)c1 | 0.2 | 79* | -0.8 | 0.6 | 42
CCCS(=O)(=O)N1CCCC(C(=O)NCCc2ccc(OC)c(OC)c2)C1 (stereo not given) | 0.9 | 10 | 1.5 | 0.9 | 7
CC(=Nc1ccc2c(c1)nc(CO)n2C)C1=C(O)CC(C)(C)CC1=O | 0.7 | 26 | 0.29 | 0.9 | 15
CCC12CC3CC(C1)CC(C(=O)O)(C3)C2 | 1.1 | -6 | 0.86 | 1.1 | -10
CC(C)c1ccccc1OCCNS(C)(=O)=O | 1.2 | -16 | -0.15 | 0.5 | 51*
CCOC(=O)Cc1csc(SCc2nc3ccccc3c(=O)[nH]2)n1 | 0.3 | 73* | -0.42 | 0.6 | 45
Cc1ccc(C)c(Cn2nnc3c(=O)[nH]c(C(=O)NCc4ccco4)nc32)c1 | 0.8 | 20 | -0.36 | 1.2 | -15
COC(=O)c1nn(-c2ccccc2)c(Sc2ccc(Br)cc2)c1/C=N/O | 0.3 | 73* | -0.78 | 0.6 | 39
NC(=O)c1ccccc1NC(=O)CS(=O)(=O)Cc1ccccc1 | 0.9 | 14 | 0.89 | 0.8 | 23
SMILES | CYP2C9 act | CYP2C9 inh | Cav32 inh | CYP2C19 activ | CYP2C19 inh
CCCCN1C(=S)SC(C)(C)C1/[N+]([O-])=C/c1cccnc1 (stereo not given) | 0.7 | 31 | -0.011 | 0.7 | 31
CCc1ccc2c(c1)cc(CN(C(=S)Nc1cccc(C)c1)C1CC1)c1nnnn12 | 0.3 | 68* | -1.3 | 1 | 1
COc1cc(C(=O)OCC(=O)Nc2c(F)c(F)c(F)c(F)c2F)cc(OC)c1OC | 0.6 | 35 | 0.35 | 0.2 | 78*
Cc1ccccc1-n1nc(C)c2cc(C(=O)N3CCN(S(=O)(=O)c4ccc(Cl)cc4)CC3)sc21 | 0.3 | 66* | -2.8 | 0.5 | 47
Cc1cc(C)cc(NS(=O)(=O)c2ccc3[nH]c(=O)[nH]c3c2)c1 | 1.4 | -38 | -1.3 | 0.9 | 14
COc1cc(CCN2C(=O)c3cccc4cccc(c34)C2=O)c(S(=O)(=O)NCCCO)cc1OC | 0.6 | 38 | -0.14 | 0.3 | 66*
CCOC(=O)/C(N=Nc1ccc(F)cc1)=C(/O)c1ccc([N+](=O)[O-])cc1 | 0.8 | 16 | 0.35 | 0.8 | 18
Cc1ccc(NS(=O)(=O)c2cccc(C(=O)OCC(=O)NCc3ccco3)c2)cc1 | 0.1 | 86* | -3.3 | 0.4 | 59*
Cc1ccc(SC(C)c2nc(-c3ccncc3)no2)cc1 (stereo not given) | 0 | 96* | -0.98 | 0 | 100*
